# Biological target: EHD3
# Assay: pooled miR-30 sensor sort-seq; sequence = guide strand
# Settings: shRNA
# Note: reference of the scale not given here.
row,Sequence,sensor-assay potency score (higher = more potent)
1,TAGAAGATCTCGTCGTACATGG,-0.19
2,TTGATGACTTCTGAGAACTCAT,-0.245
3,TAGGAAAGAACAGAGCTCCTGG,0.716
4,TTGATGAGGTCGTTGAGCTTGC,0.159
5,TTGTCCTTCCCGAACACCGAGG,-1.14
6,TTTGTGGGCATCGAAGAGCAGA,-1.26
7,TTCTTCTTGTTGTCCTTCCCGA,-0.7
8,AAACTCGTCGTCGTCCAGCATG,-1.38
9,TTGACCAGCTCCTTCTTCTTGT,0.288
10,TCGAAGAGCAGAATGATGCGGT,0.407
11,TTTCTTGGGATCCACCACCAGG,-1.36

# Biological target: EHMT2
# Assay: as above
# Settings: shRNA
row,Sequence,sensor-assay potency score (higher = more potent)
1,TTCATGGTGGACGTCTCGCAGT,-1.22
2,TTGAGCTTCAGAAGCATCCTCC,0.398
3,TAGAGCTTCAACTTCAGACTTG,0.68
4,ATCCTTGTTGTCTAAGTCGAAG,-1.84
5,TTACACTCGAAAATCAGCGGAG,-0.173
6,TTGACGTCCACCTGTCCTGTGC,-0.646
7,TTGAGTTGAAGCGCAAACCACA,-1.4
8,TTAGTTGTTCAGTTAGAGCTTC,0.313
9,TAGCATGCGGATCACCTCGATG,-1.39
10,TGAGTGGACATCATCACTCATG,-1.27
11,TTGCTCTGCTGGTCGCTCTGGA,-0.425
12,TTCTTCTTGGCCTTGCGCCGGC,-0.437

# Biological target: EID2B
# Assay: as above
# Settings: shRNA
row,Sequence,sensor-assay potency score (higher = more potent)
1,ATACTCGCGGAACAACAGCTGC,-1.3
2,TTCCTGACAACTCTATTTCTTT,-0.963
3,TTCTATTGAATATTTACTGTTC,0.0406
4,TTTTCTTTCATCACTTAGGTTC,-0.263
5,TTTTTTCTCATATCTTTGCAAA,-1.11
6,TATCTTTGCAAAACCATCCTTT,-0.0384
7,TAACTAAACTGGCACAGCCTGC,-0.861
8,TTTTCTATTGAATATTTACTGT,-0.85
9,TCGCGGAACAACAGCTGCCGGT,-1.55
10,TAAACTGGCACAGCCTGCCTGT,-0.54
11,TAAGTCAGAAGTGTCTTGGGAC,0.252
12,TTGACATGACCACAAATTGTGA,-1.04

# Biological target: EIF1
# Assay: as above
# Settings: shRNA
row,Sequence,sensor-assay potency score (higher = more potent)
1,TTTTATCGTAATCATCAGCGAT,-0.796
2,TAGTAAGGGTCTTCCTGCCGTT,-0.658
3,TTGGACAGTAGTAAGGGTCTTC,0.328
4,TTATATGGATATAATCCTCAGT,-0.502
5,AATTACTTCTCCATATTCCGGA,0.541
